Each structure is given as a SMILES string. Inconclusive results are not listed. A number with no mark means an inactive call. The source made the active and inactive calls. Calls follow the shape of the dose curve; as a rule, active = well fitted inhibition curve with a large enough effect; inconclusive = small, poorly fitted or top-dose-only effect; inactive = flat fitted curve, though single readings scatter.

Lysosomal acid glucosylceramidase (Homo sapiens), sequence (P04062 whole entry N409S): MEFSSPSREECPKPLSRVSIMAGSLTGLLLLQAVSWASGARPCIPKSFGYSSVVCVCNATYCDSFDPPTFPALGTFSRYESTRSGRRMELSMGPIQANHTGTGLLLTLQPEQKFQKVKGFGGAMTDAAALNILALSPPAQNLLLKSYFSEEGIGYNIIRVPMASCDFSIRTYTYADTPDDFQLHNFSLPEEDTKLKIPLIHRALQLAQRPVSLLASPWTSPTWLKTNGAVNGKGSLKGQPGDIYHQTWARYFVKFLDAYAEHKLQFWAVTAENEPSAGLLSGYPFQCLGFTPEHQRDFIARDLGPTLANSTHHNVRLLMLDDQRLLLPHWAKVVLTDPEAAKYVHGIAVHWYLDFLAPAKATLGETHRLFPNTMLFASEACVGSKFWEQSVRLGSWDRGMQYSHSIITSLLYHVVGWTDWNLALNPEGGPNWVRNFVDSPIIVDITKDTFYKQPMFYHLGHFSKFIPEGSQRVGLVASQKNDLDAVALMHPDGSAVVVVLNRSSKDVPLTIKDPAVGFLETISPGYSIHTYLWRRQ

The test concerns the target Lysosomal acid glucosylceramidase (Homo sapiens) (UniProt P04062). Nature of the test: qHTS Assay for Inhibitors and Activators of N370S glucocerebrosidase as a Potential Chaperone Treatment of Gaucher Disease: Activity in N370S Spleen Homogenate Using a Red Fluorescent Substrate. Conditions: red fluorogenic substrate; series mostly up to 49.6 µM; activity change, negative = inhibition: at the top concentration. The text has this: NIH Chemical Genomics Center [NCGC]
NIH Molecular Libraries Probe Production Centers Network [MLPCN]
Assay Submitter (PI): Wei Zheng
Glucocerebrosidase (GC) catalyzes the hydrolysis of beta-glucocerebroside to glucose and ceramide in lysosomes. Mutations in the glucocerebrosidase gene result in Gaucher disease, an autosomal recessive lysosomal storage disorder. Many of the mutations encountered in patients with Gaucher disease are missense alterations that may cause misfolding, decreased stability and/or mistrafficking of this lysosomal protein. […] These inhibitors include iminosugar analogs and three non-iminosugar inhibitors identified from a previous HTS of 62,000 compounds with the wild type recombinant enzyme. However, the enhancement of enzyme activity by the chaperone action of an enzyme inhibitor must be balanced against the direct inhibition of the enzyme. An enzyme activator could also function as a chaperone by binding to the enzyme and helping to correct its misfolding and mistrafficking. While activators for GC have not yet been identified, they may have better therapeutic potential than inhibitors. Therefore the discovery and development of chemical activators may provide a new strategy for the chaperone therapy.
We have optimized a new assay using N370S mutant GC derived from the spleen of a Gaucher patient. […] In addition, the MLPCN compound library has expanded, which increases the chance of finding new and better probes.
This confirmation assay tests for compound activity in spleen homogenate from a patient homozygous for the N370S mutation using an alternate resorufin-based substrate.
NCGC Assay Protocol Summary:
This is a fluorogenic enzyme assay with resorufin-beta-D-glucopyranoside as the substrate and mutant N370S glucocerebrosidase from human spleen homogenate as the enzyme preparation. Upon the hydrolysis of this fluorogenic substrate, the resulting product, […] which can be detected by a standard fluorescence plate reader. Data were normalized to the controls for basal activity (without enzyme) and 100% activity (with enzyme). The AC50 values were determined from concentration-response data modeled with the standard Hill equation.
Assay buffer: 50 mM citric acid (titrated with potassium phosphate to pH 5.0), 100 mM potassium chloride, 10 mM sodium chloride, 1 mM magnesium chloride, 0.01% Tween-20.
1536-well assay protocol:
(1) Add 2 ul/well of spleen homogenate (27 ug final)
(2) Add 23 nL compounds in DMSO solution. The final titration was 0.5 nM to 58 uM.
(3) Add 2 ul of substrate (1 mM final)
(4) Incubate at 37C for 40 min.
(5) Add 2 ul stop solution (1M NaOH and 1M Glycine mixture, pH 10)
(6) Detect the assay plate in a ViewLux plate reader (PerkinElmer) with Ex=365 nm and Em=440nm.
Keywords: Glucocerebrosidase, beta-glucosidase, Gaucher Disease, pharmacological chaperone, chaperone therapy, high throughput screening, glucocerebrosidase inhibitor, MLSMR, MLSCN, NIH Roadmap, qHTS and NCGC
Consider `Oc1ccccc1Nc1nc(NCC2CCCO2)c2ccccc2n1` (centres undefined), for which the “activity change, negative = inhibition” value was -14.9%. Still for that read-out and setting: the figure for `O=c1cc(N2CCCCC2)c(-c2ccccc2)nn1Cc1c(Cl)cccc1Cl` is -2.62%. The same measure, in the same setting: the figure for `COc1ccccc1NC(=O)COc1ccccc1C(=O)Nc1ccccc1` is -5.3%; for `CCc1cc(C(=O)N/N=C/c2c(C)[nH]c3ccccc23)cs1` it is 0.119%. Same read-out and setting: the figure for `CCCNC(=O)COC(=O)c1ccccc1OCC(=O)Nc1ccc(Br)cc1` is -0.819%. Regarding `O=C(/C=C/c1ccc(O)cc1)c1ccc(O)cc1O`, the Potency was 4470 nM (active). As for `Cc1ccc(Cl)cc1NC(=O)c1ccccc1OCC(=O)Nc1ccc(Cl)cc1`, the “activity change, negative = inhibition” value is -9.04%.

`COc1cccc(CN(C)c2nc(-c3cccs3)nc3ccccc23)c1`: the Potency was 2510 nM (active). With `CC1CC(C)CN(C(=O)CSc2nc(Cc3cccs3)nc3ccccc23)C1` (centres undefined), the “activity change, negative = inhibition” value was -2.19%. Turning to `O=C(NCc1ccccc1)c1ccc(NS(=O)(=O)c2ccccc2)cc1`, the “activity change, negative = inhibition” value is -26.8%. With `Cc1cc(C)cc(N(CC(=O)NC2CCC(C)CC2)S(=O)(=O)c2c(C)[nH]c(=O)[nH]c2=O)c1` (centres undefined), the Potency is 562 nM (active).

As to `O=S(=O)(c1ccc(Cl)cc1)N1CCN(c2nc(-c3cccs3)nc3ccccc23)CC1`, the Potency is 891 nM (active). For the compound `COC(=O)c1ccccc1NC(=O)c1ccc2c(c1)C(=O)N(Cc1ccccc1)C2=O`, the “activity change, negative = inhibition” value was 4.22%.

Take `O=C(Nc1nccs1)c1ccc(NS(=O)(=O)c2ccc(Cl)cc2)cc1`: the “activity change, negative = inhibition” value is -6.72%.

Turning to `Cc1cc(N2CCCCC2)nc2ccc(NC(=O)C3CCC(C)CC3)cc12` (centres undefined), the Potency is 17800 nM (active). For `Cc1cc(Nc2cccc(Cl)c2)nc2ccc(NC(=O)C3CCC(C)CC3)cc12` (centres undefined), the “activity change, negative = inhibition” value was -11.8%. Regarding `Cc1cc(N2CCOCC2)nc2ccc(NC(=O)c3ccco3)cc12`, the “activity change, negative = inhibition” value was -10.1%. For the compound `O=C(Nc1cc(Br)ccc1O)c1cnn2c(C(F)F)cc(C3CC3)nc12`, the “activity change, negative = inhibition” value is 0.46%. On the same count and under the same terms, the value for `CCOc1ccccc1NC(=O)CN(c1ccc(C)cc1)S(=O)(=O)c1c(C)noc1C` was 3.15%. Consider `Cc1cc(N2CCOCC2)nc2ccc(NC(=O)C3CCC(C)CC3)cc12` (centres undefined), for which the Potency was 3160 nM (active). Turning to `O=C(CSc1nccc(-c2cccs2)n1)Nc1cccc(Cl)c1`, the “activity change, negative = inhibition” value was -1.32%.

Consider `Cc1ccc(NC(=O)COc2ccccc2C(=O)Nc2ccccc2)cc1Cl`, for which the “activity change, negative = inhibition” value was -0.617%. `Cc1ccc(S(=O)(=O)Nc2ccc(C(=O)NCc3ccccc3)cc2)cc1`: the “activity change, negative = inhibition” value was -14.8%.

In the case of `COc1cc2c(cc1NC(=O)COC(=O)[C@@H](NC(=O)c1ccccc1)C(C)C)oc1ccccc12`, the “activity change, negative = inhibition” value was -5.59%.

These data come from PubChem BioAssay AID2613 (National Center for Advancing Translational Sciences (NCATS), 2010).
